hcDAF12 agonist: H. contortus DAF-12 activation, primary screen. 1.4% of 370,000 active. HEK293 hcDAF-12 lit1-tk-luc reporter, luminescence; 0% DMSO, 100% Δ7-dafachronic acid. AID 652067. activation, % at 6.8 µM;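 active means activation above the mean of all tested compounds plus 3 SD, cut at about 5.5% in these data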;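 further: 100% = response to 3 µM Δ7-dafachronic acid high control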
ssDAF12 agonist: activates DAF-12 receptor from parasite S. stercoralis | HEK293 ssDAF-12/GRIP1 lit1-tk-luc reporter, luminescence; % of 3 µM dafachronic acid response | activation, % at 6.8 µM | 1% of 370,000 active | AID 652126;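 active means activation above the mean over all tested compounds plus 3 SD, cut at about 0.9% in these data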;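 further: 0% = DMSO-only wells and 100% = 3 µM delta7-dafachronic acid wells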
DAX1 StAR inh: inhibitors of DAX1 repression of SF-1 activated StAR promoter | HEK293T StAR-luciferase reporter, SF-1/DAX-1 repression relief | inhibition, % at 6.8 µM | 1.1% of 370,000 active;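 active means inhibition above the mean over all tested compounds plus 3 SD, cut at about 3.6% in these data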;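 further: 0% = DAX-1 cells with DMSO and 100% = cells lacking DAX-1 with DMSO; higher inhibition means more luminescence from relief of DAX-1 repression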
Wnt bcat act: activators of Wnt/beta-catenin signaling | activation, % at 9.35 µM | AID 743398 | Wnt/beta-catenin reporter cell assay, activator, plate reader | 1.2% of 300,000 active; in the data active means activation above about 30%, passing the limit was not always enough; inconclusive means no clear call, values can overlap the other calls;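 further: 0% = neutral control wells and 100% = positive control wells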
hgDAF12 agonist: hgDAF-12 agonism, primary luciferase screen. AID 687014. 1.8% of 370,000 active. HEK293 GAL4-hgDAF12 UAS-luciferase reporter, agonist luminescence; normalized to butyrate control. activation, % at 6.8 µM;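 active means activation above a cutoff set at the mean of all screened compounds plus 3 SD, cut at about 10% in these data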;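 further: 0% = DMSO wells and 100% = sodium butyrate wells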
esBAF inh: inhibitors of esBAF chromatin remodeling in mouse ES cells; Bmi1-luciferase knock-in reporter, 24 h; 100% = twice the neutral-well signal; reporter increase, % at 12.5 µM; 2% of 350,000 active; in the data active means activation above about 40%; inconclusive means no clear call, values can overlap the other calls;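 further: 0% = median of the plate's neutral control wells and 100% = double that signal; a rise in the Bmi1 reporter signal indicates esBAF inhibition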
LXRb hcDAF ctr: counter-screen for hcDAF-12 agonists: agonists of human LXR-beta. HEK293 Gal4-LXR tk-luc reporter, luminescence, 24 h; normalized: DMSO 0%, positive control 100%. activation, % at 6.8 µM. shares compounds with hcDAF12 agonist. AID 743027. 3,400 tested, under 10 active;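 active means mean percent activation of the reporter above a cutoff set as the average over tested compounds plus their standard deviation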
Target sequence (P55055 whole entry, looked up, the tested form may be a part): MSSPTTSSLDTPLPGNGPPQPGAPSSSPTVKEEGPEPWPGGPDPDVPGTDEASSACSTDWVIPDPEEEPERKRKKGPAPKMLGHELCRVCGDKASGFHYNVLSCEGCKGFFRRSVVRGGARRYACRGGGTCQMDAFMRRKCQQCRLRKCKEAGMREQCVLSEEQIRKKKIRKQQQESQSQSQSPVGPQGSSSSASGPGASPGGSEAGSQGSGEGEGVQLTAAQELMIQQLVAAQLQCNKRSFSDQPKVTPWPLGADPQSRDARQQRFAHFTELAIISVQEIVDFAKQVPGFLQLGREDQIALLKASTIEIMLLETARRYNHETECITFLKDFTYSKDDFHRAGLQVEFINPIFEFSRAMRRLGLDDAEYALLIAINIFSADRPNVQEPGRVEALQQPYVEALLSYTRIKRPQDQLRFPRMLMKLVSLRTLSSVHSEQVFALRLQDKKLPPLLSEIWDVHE
hcDAF12 conf: confirmation of H. contortus DAF-12 agonists; 61% of 3,400 active; HEK293 hcDAF-12 lit1-tk-luc reporter, luminescence; % of Δ7-dafachronic acid response; activation, % at 6.8 µM; shares compounds with hcDAF12 agonist; AID 743032;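 active means mean activation across triplicate tests above the threshold derived from the earlier primary screen, cut at about 5.5% in these data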;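 further: 0% = DMSO only wells and 100% = 3 µM Δ7-dafachronic acid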
The depositor's hits bear a star; ? = inconclusive; / = no result given. Most compounds without a hit are left out; they make up all but 4.2% or so of the library.

SMILES | hcDAF12 agonist | ssDAF12 agonist | DAX1 StAR inh | Wnt bcat act | hgDAF12 agonist | esBAF inh | LXRb hcDAF ctr | hcDAF12 conf
Cc1cc(OCc2ccc(C(=O)NN=C3CCCC3)cc2)ccc1Cl | 9.9* | 0 | 0 | 46* | 8 | / | 0 | 9.4*
C/C(=N\Nc1nc2ccccc2[nH]1)c1ccc(C)o1 | 7.5* | 2.2* | 1 | / | 8 | / | 0 | 8.6*
COc1ccc(OC)c2nc3c(C(=O)NCCN(C)C)cccc3nc12 | 11* | 0 | 1 | 6 | 2 | / | 0 | 9.2*
C[C@H](O)C#Cc1ccc2c(c1)O[C@@H](CN(C)C(=O)CN(C)C)[C@@H](C)CN([C@H](C)CO)S2(=O)=O | / | / | / | / | / | 0 | / | /
CC=Cc1ccc2n(c1=O)C[C@H]1[C@H](CO)[C@@H](C(=O)NC3CCCC3)N(CC3CCCCC3)[C@@H]21 (mixture of isomers) | / | / | / | / | / | -5 | / | /
O=C1C=C(Nc2ccccc2)C(=O)c2ccccc21 | 7.6* | 0 | 0 | 2 | 8 | 5 | 2 | 7.0*
CCN(CC)CCCNc1nc2ccccc2c2[nH]c3ccc(OC)cc3c12 | 14* | 3.6* | 0 | 7 | 7 | / | 2 | 16*
O=C(c1ccccn1)N1C[C@@H]2[C@H](c3ccccc31)[C@@H](CO)N2C(=O)Cc1ccccc1 | / | / | / | / | / | -2 | / | /
COC(=O)c1c(NC(=S)Nc2ccc(F)cc2[N+](=O)[O-])sc2c1CCCCC2 | 9.5* | 0 | -1 | -2 | 2 | / | 0 | 2
Cc1noc(C)c1NC(=O)N(C)C[C@H]1Oc2ccc(NC(=O)NC3CCCCC3)cc2CC(=O)N([C@H](C)CO)C[C@@H]1C | / | / | / | / | / | 0 | / | /
C[C@H]1CN([C@@H](C)CO)C(=O)c2cc(C#Cc3ccc(F)cc3)cnc2O[C@H]1CN(C)Cc1ccccn1 | / | / | / | / | / | -1 | / | /
Cc1cc(Cl)ccc1OCC(=O)NCCOC(=O)Nc1sc(=S)n(C)c1C | 6.9* | 0 | 0 | -5 | 1 | / | 0 | -1
COc1ccc(-n2c(SCC(=O)NCC3CCCO3)nc3c([nH]c4ccccc43)c2=O)cc1 (stereo unspecified) | 7.3* | 0 | 0 | 0 | 3 | -2 | 0 | 3
CC(=O)N(C)C[C@@H]1Oc2cc(Br)ccc2S(=O)(=O)N([C@H](C)CO)C[C@H]1C | / | / | / | / | / | 1 | / | /
COc1ccc(/C=C2\C(=O)NC(=S)N2C(=O)c2ccc(C)cc2)cc1 | 7.4* | 0 | 2 | 3 | 8 | / | 0 | 1
O=C(NC(=S)Nc1nc(-c2ccccc2)cs1)c1cccs1 | 8.2* | 0 | 0 | 5 | 3 | / | 0 | 5
C/C=C/c1ccc2c(c1)O[C@H](CN(C)C(=O)NCCC)[C@@H](C)CN([C@H](C)CO)S2(=O)=O | / | / | / | / | / | 0 | / | /
O=P1(O)C=C(c2ccccc2)OC(c2ccccc2)=C1 | 9.9* | 1.4* | 1 | / | 8 | / | 1 | 11*
Cc1ccc(S(=O)(=O)CCC(=O)OCC(=O)c2c[nH]c3ccccc23)cc1 | 9.4* | 0 | -1 | -3 | 5 | / | 0 | 5.8*
C[C@@H]1CN([C@H](C)CO)C(=O)c2cc(NS(=O)(=O)c3ccc(Cl)cc3)ccc2O[C@@H](C)CCCCO[C@@H]1CN(C)C(=O)c1ccncc1 | / | / | / | / | / | -1 | / | /
C[C@@H]1CN([C@H](C)CO)S(=O)(=O)c2ccc(C#Cc3ccncc3)cc2O[C@H]1CN(C)S(=O)(=O)c1ccccc1 | / | / | / | / | / | -2 | / | /
S=C(NCCN1CCOCC1)Nc1ccc(Br)cc1 | 6.9* | 0 | 0 | -5 | -1 | / | 0 | 1
O=C(NN=C1CCCC1)c1ccc(Cl)cc1 | 2 | -1 | 0 | -2 | 2 | 0 | / | /
COCCNC(=O)c1cc2c(-c3ccc(Cl)cc3)nn(C)c2s1 | 6.8* | -1 | -1 | -4 | 3 | -5 | 0 | 3
O=C(COC(=O)c1cncc(Br)c1)Nc1ccc2c(c1)OCO2 | 7.0* | 0 | 0 | -2 | 1 | / | 0 | 4
SMILES | hcDAF12 agonist | ssDAF12 agonist | DAX1 StAR inh | Wnt bcat act | hgDAF12 agonist | esBAF inh | LXRb hcDAF ctr | hcDAF12 conf
CC(=O)Nc1ccc2nc(NC(=O)c3ccco3)sc2c1 | 6.7* | 0 | 2 | 16 | 10 | 10 | 1 | 10.0*
COc1ccccc1C(=O)NC(=O)Nc1cccc(Cl)c1 | 13* | 1 | 2 | 43* | 14* | -2 | 2 | 18*
Cc1ccc2nc(-c3sc4nc(C)cc(C)c4c3N)[nH]c2c1 | 17* | 2.3* | 4.0* | / | 4 | -42 | 2 | 24*
COc1cccc(-n2ccnc2SCC(=O)N2CCc3ccccc32)c1 | 0 | -2 | -1 | -1 | -2 | 1 | / | /
Cc1ccc(Nc2nc(CSc3nnc(-c4cccnc4)n3-c3ccccc3C)cs2)cc1 | 1 | -1 | 0 | -1 | -1 | / | / | /
COc1ccccc1-c1cnc2c(c1)C(=O)N([C@@H](C)CO)C[C@@H](C)[C@@H](CN(C)Cc1cccnc1)O2 | / | / | / | / | / | -1 | / | /
COc1ccccc1C(=O)Nc1cc(Cl)ccc1O | 9.8* | 0 | 0 | 1 | 3 | 10 | 0 | 5.8*
Cc1nnc(C)n1/N=C/c1cccnc1 | 0 | -1 | 0 | -1 | 2 | -4 | / | /
O=C(/C=C/c1ccccc1Cl)NNC(=O)c1ccncc1 | -1 | -1 | -1 | 1 | 2 | -1 | / | /
CCOC(=O)Cc1nc(N2CCCN(C(C)=O)CC2)c2c(C)c(C(=O)OCC)sc2n1 | 6.9* | -2 | -1 | / | 0 | / | 0 | -2
O=c1c2ccccc2nnn1CSc1ncnc2ccccc12 | 1 | 0 | 0 | / | -1 | / | / | /
O=C(CNC(=O)c1cccs1)c1ccc([N+](=O)[O-])cc1 | 1 | -1 | 2 | / | 4 | / | / | /
Cc1cccc(-c2noc(-c3ccc(Cl)cc3[N+](=O)[O-])n2)c1 | 8.9* | 0 | 2 | 43* | 13* | / | 2 | 7.7*
COc1cccc(C(=O)NC(=S)Nc2cccnc2)c1 | 7.8* | 1.0* | 1 | 7 | 7 | / | 0 | 1
O=C(Nc1ncccc1O)c1ccc(Cl)c(S(=O)(=O)N2CCCCCC2)c1 | -1 | -1 | 1 | -2 | -1 | / | / | /
CCC(=O)Nc1ccc(NC(=O)c2ccccc2)nc1 | 7.0* | 1.0* | 4.1* | -12 | 11* | -78 | 1 | 3

From PubChem BioAssay
